# Structures can show the parent of a compound that is named as a salt.
# Test system: HL-1
# Test: relative cell viability (CellTiter-Glo) vs DMSO control (% of DMSO control); higher = more viable cells
# Outline: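 Cell viability, normalised to vehicle-treated control cells, was read by CellTiter-Glo luminescence. For this, HL-1 mouse atrial cardiomyocytes were plated at 1000 cells per well in 384-well plates alongside compounds at 40, 200, 1000 or 5000 nM in 0.01% DMSO. After a day, plates either spent 48 h in a hypoxic workstation at 1% O2 and then 24 h reoxygenating in a normal incubator, or remained in normoxia for the same period.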
# [1] = oxygen condition: hypoxia 48 h (1% O2) + reoxygenation 24 h, 40 nM
# [2] = oxygen condition: hypoxia 48 h (1% O2) + reoxygenation 24 h, 200 nM
# [3] = oxygen condition: hypoxia 48 h (1% O2) + reoxygenation 24 h, 1000 nM
# [4] = oxygen condition: hypoxia 48 h (1% O2) + reoxygenation 24 h, 5000 nM
# [5] = oxygen condition: normoxia 72 h, 40 nM
# [6] = oxygen condition: normoxia 72 h, 200 nM
# [7] = oxygen condition: normoxia 72 h, 1000 nM
# [8] = oxygen condition: normoxia 72 h, 5000 nM
Compound,relative cell viability [1],relative cell viability [2],relative cell viability [3],relative cell viability [4],relative cell viability [5],relative cell viability [6],relative cell viability [7],relative cell viability [8]
C[N+]1(C)CCC(=C(c2ccccc2)c2ccccc2)CC1 [Diphemanil methylsulfate],104,100,104,104,102,104,106,100
CC(=O)O[C@H]1CC[C@@]2(C)C(=CC[C@@H]3[C@@H]2CC[C@]2(C)C(c4cccnc4)=CC[C@@H]32)C1 [Abiraterone Acetate],104,103,101,117,97.2,99.2,102,115
NC(=O)c1cccnc1 [Nicotinamide],95.4,97.2,98.5,104,96.7,103,95.5,102
CCCc1nn(C)c2c(=O)[nH]c(-c3cc(S(=O)(=O)N4CCN(C)CC4)ccc3OCC)nc12 [Sildenafil citrate],99.7,102,105,104,107,103,101,109
CC(C)[C@H](N)C(=O)OCC(CO)OCn1cnc2c(=O)nc(N)[nH]c21 (stereo partly specified) [valganciclovir hydrochloride],107,107,107,121,108,110,114,115
CC1=CC(=O)c2ccccc2C1=O [Menadione],100,98.2,102,109,101,104,101,106
C=C1CC[C@H](O)C/C1=C/C=C1\CCC[C@]2(C)[C@@H]([C@H](C)/C=C/[C@H](C)C(C)C)CC[C@@H]12 [Vitamin D2],102,99.8,111,112,107,105,109,110
CCN(Cc1ccncc1)C(=O)C(CO)c1ccccc1 (stereo unspecified) [Tropicamide],102,99.4,101,107,99.4,102,101,104
Nc1nc(F)nc2c1ncn2[C@@H]1O[C@H](COP(=O)(O)O)[C@@H](O)[C@@H]1O [Fludarabine Phosphate],115,108,119,113,108,115,119,111
COCCCC/C(=N\OCCN)c1ccc(C(F)(F)F)cc1 [Fluvoxamine maleate],101,109,94.9,94.7,109,98.3,106,95.2
O=C(O)C1(C(=O)O)CCC1.[NH2-].[NH2-].[Pt+2] [Carboplatin],110,109,95.3,112,100,106,108,119
N=C(N)NCCN1CCCCCCC1 [Guanethidine Sulfate],101,101,96.2,113,103,107,103,116
O=c1[nH]c(=O)n(C2CCCO2)cc1F (stereo unspecified) [Ftorafur],101,103,104,96.9,100,101,114,89.2
Clc1ccc(COC(Cn2ccnc2)c2ccc(Cl)cc2Cl)c(Cl)c1 (stereo unspecified) [Miconazole],96.8,99.4,98.3,104,101,101,101,106
CCC(=O)NCC[C@@H]1CCc2ccc3c(c21)CCO3 [Ramelteon],104,116,110,111,105,108,118,107
CN1[C@@H]2CC[C@H]1C[C@@H](OC(=O)c1c[nH]c3ccccc13)C2 [Tropisetron],99.6,103,100,104,98.7,101,104,66
Nc1c2c(nc3ccccc13)CCCC2 [Tacrine HCl],91.7,89.5,81.2,20.3,94.1,82.5,70.4,26.4

# From the supplement of paper PMC8371130
